From PubChem BioAssay (NCI)
This is part of a sample that, as a whole, favours compounds with a hit. Of some 83,000 tested, about 20% had one in any assay.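 Cells were grown in 96-well plates and exposed to the test compound at a single concentration for 48 hours; results are reported as percent growth, with values below 10 considered active.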 Unmarked numbers belong to inactive results. Active and inactive are the calls of the source.

Columns and labels:
Experiment in all cases: NCI-60 one-dose screen, 48 h (100 = growth as untreated, 0 = no growth, -100 = all killed)
Details in all cases: 10 µM unless noted
[1] = test system: NCI-H23 lung
[2] = test system: NCI-H226 lung
[3] = test system: NCI-H322M lung
[4] = test system: HOP-62 NSCLC
[5] = test system: NCI-H460 lung
[6] = test system: HOP-92 NSCLC
[7] = test system: NCI-H522 lung
[8] = test system: A549/ATCC NSCLC
[9] = test system: 786-0 renal
[10] = test system: COLO 205 colon

Row | Structure (SMILES) | growth [1] | growth [2] | growth [3] | growth [4] | growth [5] | growth [6] | growth [7] | growth [8] | growth [9] | growth [10]
1 | C=C1C(=O)O[C@H]2[C@H]1CC/C(Cn1cc(CNC(=O)/C=C/c3c[nH]c4ccccc34)nn1)=C\CC[C@@]1(C)O[C@@H]21 | 100% | 92.5% | 101% | 104% | 98.1% | 82.9% | 16.4% | 91.6% | 102% | 67.9%
2 | CCOC(=O)c1c(NS(=O)(=O)c2ccc(C)cc2)sc2c1CCC1(C2)OCCO1 | 94.2% | 85.8% | 99.8% | 90.7% | 100% | 77.1% | 79.6% | 103% | 99.3% | 115%
3 | COC(OC)c1ccccc1 | 105% | 108% | 103% | 99.3% | 117% | 79.6% | 101% | 103% | 95% | 107%
4 | COc1cccc(/C=C2\Oc3cc(OCCCN4CCCC4)ccc3C2=O)c1 | 88% | 95.4% | 88.2% | 98.1% | 78.4% | 74.1% | 92.2% | 91% | 74.4% | 86.7%
5 | O=C1/C(=C/c2ccc([N+](=O)[O-])cc2)CN(C(=O)CCN2CCC(=NO)CC2)C/C1=C\c1ccc([N+](=O)[O-])cc1 | 0.382% (active) | 15.1% | -18.7% (active) | -21.9% (active) | -46.3% (active) | -10.4% (active) | -76.8% (active) | 21.3% | -37.1% (active) | -65.3% (active)
6 | CC(C)CSc1nc(NN)c(C#N)c(-c2ccc(F)cc2)n1 | 70.4% | 80.3% | 74.9% | 47.3% | 52.1% | 105% | 63.2% | 77.1% | 85.9% | 97.1%
7 | O=C(NS(=O)(=O)c1ccc2ccccc2c1)n1cc(-c2ccncc2)c(-c2ccc(Cl)c(O)c2)n1 | 61.5% | 84.9% | 116% | 92.1% | 89.7% | 48.1% | 61.5% | 78% | 99.1% | 105%
8 | O=C(NS(=O)(=O)c1ccccc1)n1cc(-c2ccncc2)c(-c2ccc(Cl)c(O)c2)n1 | 104% | 103% | 103% | 119% | 107% | 99.6% | 85.4% | 98.3% | 100% | 111%
9 | C=C[C@@H]1C[C@@H]2Cc3ccccc3N1O2 | 98.9% | 109% | 112% | 96.6% | 107% | 126% | 120% | 96.3% | 104% | 116%
10 | CC(C)(C)OC(=O)NC(CSCc1ccccc1)C(=O)ON1C(=O)CCC1=O (stereo not given) | 94.3% | 110% | 131% | 105% | 111% | 92.4% | 91.5% | 106% | 114% | 112%
11 | C=C(C)[C@@H]1C[C@@H]2Cc3cc(F)ccc3N1O2 | 96.6% | 99.1% | 104% | 94.4% | 102% | 56.1% | 91.3% | 97.9% | 103% | 106%
12 | CC1CN(c2oc(-c3ccccc3)nc2C#N)CC(C)O1 (stereo not given) | 112% | 92% | 99.1% | 103% | 99.7% | 123% | 99.4% | 104% | 99.6% | 116%
13 | COC(=O)C(Sc1ccc(Cl)cc1)C1SC(=S)N(Cc2ccccc2)C1=O (stereo not given) | 97.3% | 116% | 105% | 95.1% | 107% | 104% | 96.7% | 98.2% | 103% | 117%
14 | COc1ccc(-c2nc(/C=N/Nc3cc(C)nc4ccc(Br)cc34)c(C)o2)cc1 | -41.9% (active) | -37.4% (active) | -96.2% (active) | 64.5% | -80.6% (active) | -84.3% (active) | -58.4% (active) | -61% (active) | -81.5% (active) | -75.6% (active)
